S1P3 antagonist – antagonists of human S1P3 receptor; CHO S1P3 NFAT-BLA reporter, FRET fluorescence, antagonist mode; inhibition, % at 4.98 µM; 170,000 compounds, 0.27% hits; AID 485;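 active = inhibition above the plate cutoff, the mean inhibition of test wells on that plate plus 3 SD, cut at about 28% in these data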;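 also: cells challenged with S1P at its EC80 of 0.8 µM; blue over green emission ratio from cleaved BLA substrate after 4 h stimulation; 0% = S1P-stimulated wells and 100% = unstimulated DMSO-only wells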
S1P4 ag – human S1P4 receptor agonism; AID 1509; O95977; 220,000 compounds, 0.35% hits; S1P4-expressing cell line, agonist reporter assay; activation, % at 4.98 µM; in the data active = activation above about 11%;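 also: 0% = DMSO vehicle and 100% = reference agonist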
KCC2 mod – modulates chloride dependent transport by human KCC2; B-score of Tl+ flux slope (higher = more flux/activation; lower = inhibition) at 10 µM; Q9H2X9; 190,000 compounds, 2.2% hits; AID 1456; KCC2 cells, thallium flux FluoZin-2 fluorescence;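 active = thallium flux slope and its plate-corrected score both differing from the plate sample mean at a set confidence after two filtering rounds, in either direction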;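 also: slope of fluorescence scaled to starting intensity during 10 to 20 s after thallium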
Target sequence (Q9H2X9 whole entry, looked up): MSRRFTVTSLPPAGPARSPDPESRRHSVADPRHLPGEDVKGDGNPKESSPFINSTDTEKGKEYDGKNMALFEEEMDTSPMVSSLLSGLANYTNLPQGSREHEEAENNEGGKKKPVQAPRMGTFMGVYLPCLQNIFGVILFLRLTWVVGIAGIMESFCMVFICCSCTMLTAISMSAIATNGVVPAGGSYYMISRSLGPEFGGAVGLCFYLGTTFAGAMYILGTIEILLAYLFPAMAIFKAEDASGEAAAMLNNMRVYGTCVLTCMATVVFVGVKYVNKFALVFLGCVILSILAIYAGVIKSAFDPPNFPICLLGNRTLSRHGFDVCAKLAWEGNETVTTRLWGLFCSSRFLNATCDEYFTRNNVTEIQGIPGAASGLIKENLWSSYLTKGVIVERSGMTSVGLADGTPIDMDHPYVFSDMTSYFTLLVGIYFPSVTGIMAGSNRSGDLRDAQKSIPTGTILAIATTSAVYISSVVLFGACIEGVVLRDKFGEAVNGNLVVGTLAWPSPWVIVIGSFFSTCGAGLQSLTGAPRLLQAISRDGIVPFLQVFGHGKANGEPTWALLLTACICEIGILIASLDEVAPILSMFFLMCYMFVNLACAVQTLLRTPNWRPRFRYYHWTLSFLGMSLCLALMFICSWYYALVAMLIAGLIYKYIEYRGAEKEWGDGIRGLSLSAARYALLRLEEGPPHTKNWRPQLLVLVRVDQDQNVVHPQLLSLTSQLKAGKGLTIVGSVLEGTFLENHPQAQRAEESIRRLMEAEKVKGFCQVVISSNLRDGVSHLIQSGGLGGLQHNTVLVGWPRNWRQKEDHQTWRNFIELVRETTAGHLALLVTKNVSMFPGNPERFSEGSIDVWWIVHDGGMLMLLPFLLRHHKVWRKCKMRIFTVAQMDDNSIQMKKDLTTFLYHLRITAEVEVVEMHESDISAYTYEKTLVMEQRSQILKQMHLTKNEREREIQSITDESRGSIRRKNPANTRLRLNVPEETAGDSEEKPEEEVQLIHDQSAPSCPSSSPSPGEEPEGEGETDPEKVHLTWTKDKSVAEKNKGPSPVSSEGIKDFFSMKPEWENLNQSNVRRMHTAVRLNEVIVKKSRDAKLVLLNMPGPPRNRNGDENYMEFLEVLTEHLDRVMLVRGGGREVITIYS
S1P4 antagonist – human S1P4 receptor antagonism; O95977; S1P4-expressing cells, antagonist mode, reporter read-out; inhibition, % at 4.98 µM; 220,000 compounds, 0.26% hits; AID 1510; in the data active = inhibition above about 29%;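 also: 0% = wells stimulated with agonist and 100% = vehicle wells without agonist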
RAM inhibit – inhibitors of the yeast RAM network. S. cerevisiae dse1pr::URA3 reporter, 5-FOA growth OD615, 2 d; analog-sensitive cbk1-as2 kinase mutant strain. inhibition, % at 50 µM. 190,000 compounds, 1.8% hits;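 active = inhibition above a set limit, 3 SD over mean compound inhibition, cut at about 8.4% in these data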;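 also: 0% = DMSO-only wells with no growth and 100% = 10 µM 1-NA-PP1 full growth; inhibition rescues growth on 5-FOA so higher OD means more RAM inhibition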
ROMK primary – modulates human ROMK potassium channel activity; P48048; Tet-inducible ROMK, thallium flux fluorescence; actives lie on both sides; B-score at 10 µM; 130,000 compounds, 2% hits;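 active = signal ratio slope over the read window, or its plate-corrected B-score, at least 3 SD from the plate mean, either direction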;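 also: B-score of the F/F0 ratio slope over 7 to 12 s after thallium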
ROMK retest – retested hit modulating human ROMK potassium channel. shares compounds with ROMK primary. 3,000 compounds, 54% hits. normalized thallium flux (F/F0 slope) at 10 µM. ROMK thallium flux, fluorescence ratio; hits give low values. AID 1917;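 active = Flux at 10 µM at least 3 SD below or above vehicle control mean in one or both replicates; inconclusive = no clear call, values can overlap the other calls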
* = called active by the depositor; ? = inconclusive; · = not tested or not shown. Rows were chosen to be rich in hits. Some 5.1% of all compounds tested hit in one or more screens of this group.

SMILES	S1P3 antagonist	S1P4 ag	KCC2 mod	S1P4 antagonist	RAM inhibit	ROMK primary	ROMK retest
CC(C(=O)NC(=O)NC1CCCCC1)N1CCN(C(c2ccccc2)c2ccccc2)CC1 (stereo not given)	·	0	-0.6	-12	0	-3.3*	0.057*
CC(NCCC(c1ccccc1)c1ccccc1)c1ccccc1 (stereo not given)	7	-1	0.61	9	0	-6.2*	0.046*
C(#CCN1CCC(Cc2ccccc2)CC1)COCCOCc1ccccc1	10	0	-1.2	-16	0	-3*	0.063*
O=C(Oc1ccc(Nc2ncnc3ccccc23)cc1)c1cccnc1	6	0	-2.2	-15	2	-2.9*	0.065*
Cc1ccc(NC(=O)CC2=NC(=O)C(CC(=O)Nc3ccccc3F)S2)cc1 (stereo not given)	0	-1	-0.31	-3	5	0.012	·
COc1ccccc1CN1C[C@@H]2C[C@@H](C3=Cc4cc(Cl)ccc4OC3)N3CCC[C@@]23C1=O	-14	0	-1	-17	2	-3.2*	0.065*
CC(C)(C)NC(=S)NC(=O)C12CC3CCC(CC(C3)C1)C2	5	1	0.3	-16	5	·	·
CC(C)OC(=O)CSc1nnc(CNc2nc(-c3ccccc3)cs2)n1C	-21	0	·	-11	0	-2.7*	0.062*
CC(C)Cn1c(N)c(C(=O)COC(=O)c2cccnc2Cl)c(=O)n(C)c1=O	5	5	-0.35	-10	1	-0.76	·
Nc1ccc2c(c1)Nc1ccccc1CC2	8	0	-0.49	-1	0	-0.61	·
c1ccc(Cc2nnc(N3CCCCC3)c3ccccc23)cc1	-6	0	-2.4	-15	2	-2.2*	0.067*
Cn1c(N)c(C(=O)COC(=O)c2cccnc2Cl)c(=O)n(C)c1=O	-8	1	0.56	-6	1	·	0.079
COc1ccc(C(=O)/C=C/C(=O)N(Cc2ccccc2)C(C(=O)NC2CCCCC2)c2ccncc2)c(O)c1 (stereo not given)	-2	0	-0.57	-6	0	-2.4	·
Cc1cc(C)c2[nH]c(=O)c(C(c3nnnn3C(C)(C)C)N(Cc3ccco3)CC3CCCO3)cc2c1 (stereo not given)	·	2	0.0016	-7	-1	-3.3*	0.058*
COc1ccc(/C=C/C(=O)NC(=S)Nc2ccc(S(=O)(=O)Nc3ccc(OC)nn3)cc2)cc1	-11	1	-0.45	-13	5	·	·
CCOC(=O)c1ccc(NC(=O)CSc2nnc(-c3cccs3)n2CC)cc1	11	1	-0.19	-5	1	·	·
COc1cccc(CN(C)CC(=O)NC(=O)NCc2ccccc2)c1	9	0	0.56	-16	-1	·	·
N#C/C(=C/c1ccc(F)cc1)C(N)=S	-1	2	0.18	-2	0	-3.1*	0.051*
Cc1cc(Oc2ccc(=O)n(C)n2)nc(=S)[nH]1	0	-1	0.72	0	1	0.63	·
O=C1NC(c2ccc3c(c2)OCO3)Nc2ccccc21 (stereo not given)	7	2	·	-16	1	2.2*	0.085
COc1ccc(/C=C/C(=O)Nc2cccc(C(C)=O)c2)cc1	5	-2	-0.56	3	1	1.4*	?
COc1ccc(/C=C/C2=Nc3ccccc3NC(C)(C)C2)cc1OC	2	1	-0.6	3	·	-7.8*	0.043*
CCOC(=O)c1cc2cc(OC)ccc2[nH]1	·	0	-0.045	-13	1	-1.2	0.072
Cc1nnc(SCc2c(Cl)cccc2Cl)n(N)c1=O	0	-2	-1.2	-5	3	-2.9*	0.061*
Cn1c(=O)c([N+](=O)[O-])c(-n2ccnc2)c2ccccc21	5	-1	-1.1	9	1	-8.3*	0.048*
SMILES	S1P3 antagonist	S1P4 ag	KCC2 mod	S1P4 antagonist	RAM inhibit	ROMK primary	ROMK retest
Cc1ccc(NNC(=O)c2cc(C(C)(C)C)nn2Cc2ccccc2)cc1	-8	2	-1.2	18	·	·	·
Cc1ccccc1-c1nc2cc(Cl)ccc2o1	·	0	0.59	-18	4	·	·
Cc1ccc(CSC(Nc2ccc(F)cc2)=C(C#N)C#N)cc1	-1	1	-5	-2	2	-0.86	0.075
O=C(Cn1cnc2c(nnn2Cc2ccc(F)cc2)c1=O)NCc1ccc(F)cc1	-17	0	-2	-4	2	-0.52	·
Cc1ccc(S(=O)(=O)NC(CC(=O)NCc2ccco2)c2ccco2)cc1 (stereo not given)	-2	-2	·	1	1	2.8*	?
Cc1cccc(N2C(=S)NC3c4ccccc4OC2(C)C3C(=O)N(C)C)c1 (stereo not given)	-5	0	0.28	-1	-2	-4.4*	0.064*
COc1ccc(S(=O)(=O)NCc2ccccc2Cl)cc1OC	25	-1	-0.047	2	1	·	0.076
Cc1ccccc1OCCC(=O)OCC(=O)Nc1cc(S(=O)(=O)N2CCOCC2)ccc1Cl	-8	0	-1	0	8	-0.016	·
CC(C)(C)c1ccc(C(=O)NN2C(=O)CSC2=S)cc1	-4	-1	-0.86	11	·	·	·
CN(C)CCN1C(=O)C(O)=C(C(=O)c2ccco2)C1c1ccccc1F (stereo not given)	-36	1	·	-26	0	·	0.076
CC(C)(C)C(=O)c1cnc(Nc2ccccc2Cl)s1	·	0	-1.4	-1	2	5.4*	0.09
C/C(N)=C(/C#N)C(=O)CSc1cc(C)c2ccccc2n1	-5	0	0.032	-19	1	0.93	·
COc1ccccc1-c1ccc(/C=C2/C=C(C)OC2=O)o1	-2	7	0.19	5	4	-1.1	·
CCOc1ncccc1C(=O)N1CCN(c2cccc(C)c2C)CC1	11	0	-0.63	10	0	7.3*	0.082
O=C1N=C(N2CCOCC2)S/C1=C/c1ccc(-c2ccccc2Cl)o1	·	-2	·	-8	4	·	0.056*
CC(C)(Oc1ccc(Cl)cc1)C(=O)NCc1ccc(S(N)(=O)=O)cc1	-11	1	0.043	-5	3	0.27	·
CC(C)c1ccc(/C=N/NC(=O)c2cccc(S(=O)(=O)N3CCOCC3)c2)cc1	-13	0	1.2	-3	1	0.8*	0.087
CCOC(=O)c1n[nH]c2ccccc12	·	1	-0.4	-26	1	2.2*	0.073
